Rows were chosen to be rich in hits. Some 1.8% of all compounds tested hit in one or more screens of this group.
Sa RN4220 lethal = growth inhibition of S. aureus RN4220, primary screen, OD600; 16 h; inhibition, % (concentration not given with the values); hit rate 0.33% among 330,000; AID 1259311, 2017; in the data active = inhibition above about 85%;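 also: plate controls were untreated cells for no effect and reference antibiotic for full effect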
SSB-PriA inh = inhibitors of Klebsiella pneumoniae PriA binding to SSB C-terminal tail, primary screen, biochemical, AlphaScreen | AID 1272365, 2023 | PriA–SSB C-terminal tail interaction (Klebsiella pneumoniae) | AlphaScreen SSBct-PriA binding, biotinylated peptide | inhibition, % at 33 µM | hit rate 0.6% among 430,000; in the data active = inhibition mostly above about 37%, no sharp cut-off; inactive = mostly below about 20%;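 also: plate controls were negative control peptide for no effect and reference peptide for full effect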
ugtP null kill = growth inhibition of ugtP-null S. aureus, primary screen, RN4220 ugtP deletion, OD600; 16 h; growth inhibition, % (no concentration beside the values); hit rate 0.54% among 330,000; in the data active = growth inhibition above about 68%;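 also: plate controls were untreated wells for no effect and antibiotic for full effect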
PfHsp40 rescue = rescue of yeast from PfHsp40 toxicity, primary screen, S. cerevisiae, ATP luminescence | growth rescue, % at 12.5 µM | S. cerevisiae expressing PfHsp40, growth rescue | AID 504582, 2011 | hit rate 0.68% among 340,000; in the data active = growth rescue above about 28%, passing the limit was not always enough;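 also: yeast W303a lacking pdr1 and pdr3 grown in galactose medium; growth measured after three days at 30 °C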
Mtb hypoxia inh = PubChem AID 1159583; hit rate 0.1% among 300,000; M. tuberculosis hypoxia-regulated fluorescent reporter, fluorescence; fluorescence inhibition, % (no concentration beside the values); in the data active = fluorescence inhibition mostly above about 23%, no sharp cut-off; inactive = mostly below about 17%
VHR inh abs = VHR1 phosphatase inhibitors, primary screen, biochemical, absorbance, uHTS. Dual specificity protein phosphatase 3 (Homo sapiens), P51452. recombinant VHR phosphatase, pNPP absorbance. inhibition, % at 13.3 µM. hit rate 0.52% among 290,000; in the data active = inhibition above about 50%
Target sequence (P51452 whole entry, looked up): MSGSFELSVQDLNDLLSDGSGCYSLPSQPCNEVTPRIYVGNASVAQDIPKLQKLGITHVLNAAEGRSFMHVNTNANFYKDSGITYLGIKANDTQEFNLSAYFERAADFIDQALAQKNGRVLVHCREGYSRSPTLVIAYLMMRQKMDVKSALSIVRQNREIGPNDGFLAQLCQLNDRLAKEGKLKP
Numbers without * were called inactive; ? = inconclusive; · = not tested or not shown.

SMILES	Sa RN4220 lethal	SSB-PriA inh	ugtP null kill	PfHsp40 rescue	Mtb hypoxia inh	VHR inh abs
CC(C)(C)NC(=O)C(=O)NCc1ccsc1	·	8	·	·	·	·
CCn1c(=O)n(CC)c2cc(N3CCCC3)c(NC(=O)c3ccc(C)cc3)cc21	2	16	-5	14	-7	56*
Cc1ccn(-c2ccc([N+](=O)[O-])cc2)n1	10	-10	10	-1	6	12
Cn1c(SCC(=O)N2CCc3ccccc32)nnc1-c1ccc(=O)n(C)c1	·	-6	·	·	·	·
O=C1NC(=O)C(=Cc2ccc(Cl)cc2Cl)S1	91*	·	93*	?	7	·
Cc1cccc(N2CCN(C(=O)C3COc4ccccc4O3)CC2)c1C (stereo unspecified)	-1	-7	2	206*	6	36
CS(=O)(=O)Nc1ccc2c(c1)CN(C(=O)c1ccco1)CC2	·	-8	·	·	·	·
COc1ccc(S(=O)(=O)NC2CC3CCC2C3)cc1Br (stereo unspecified)	3	-4	-1	81*	9	-3
COc1cc(C(c2c(O)c3ccccc3oc2=O)c2c(C)n(C)n(-c3ccccc3)c2=O)cc(Br)c1O (stereo unspecified)	·	3	·	·	·	·
O=C(CNC(=O)c1ccccc1Br)N/N=C/c1cc(Br)ccc1O	·	·	·	1	·	-16
CCCCCCCCCCOC(=O)Cn1c(COc2ccc(Cl)cc2)[n+](C)c2ccccc21	·	-5	·	7	·	6
COc1ccccc1CNC(=O)Nc1cccs1	53	4	26	0	4	16
O=C1c2cccc(Cl)c2C(=O)c2c1cccc2N1CCCC1	2	-20	7	381*	17	·
CCOC(=O)N1CCN(S(=O)(=O)c2ccc(C(=O)NNc3nc4cc(C)cc(C)c4s3)cc2)CC1	·	-1	·	323*	·	0
Cc1ccc(NC(=O)C2C(C(=O)O)C3C=CC2C32CC2)cc1 (stereo unspecified)	5	-5	6	2	4	29
CC[C@@H](C(=O)Nc1ccn2nccc2c1)c1ccccc1	·	-2	·	·	·	·
O=C(NCCn1cc(SCC(=O)N2CCOCC2)c2ccccc21)c1cccs1	·	4	·	·	·	·
C/C(CC(=O)NC(C)(C)C)=N\NC(N)=S	·	·	·	-1	·	5
O=C(NCC(c1cccs1)N1CCOCC1)C1CCC1 (stereo unspecified)	·	-1	·	·	·	·
CCCOc1ccc(CCCN=C(N)N)cc1Cl	37	-1	101*	·	7	9
O=C(C1COc2ccccc2O1)N1CCN(c2ccccc2Cl)CC1 (stereo unspecified)	1	-1	-2	35*	4	34
NS(=O)(=O)c1ccc(CCNc2cnc3cc(S(=O)(=O)N4CCCCC4)ccc3n2)cc1	·	102*	·	·	·	·
Cc1cc(C)nc(NN=Cc2ccccc2Cl)n1	3	·	5	·	-5	·
Cn1cc(-c2cccc(C(F)(F)F)c2)cc(C#N)c1=O	5	53*	11	0	-5	6
Cc1ccccc1NC(=O)CSc1n[nH]c(-c2ccccn2)n1	1	106*	-7	-2	2	17
COCCN1CCCc2ccc(NS(=O)(=O)c3ccc4c(c3)CCCC4)cc21	·	45*	·	·	·	·
COc1cc(C=NNC(=O)C(=O)C=C2NC3(CCCC3)Cc3ccccc32)ccc1O	·	22	·	·	·	·
CCOc1cccc(CN2CCC(CCC(=O)NC3CC3)CC2)c1O	3	-10	6	-2	-3	51*
NCc1ccnc(-c2ccccn2)n1	·	126*	·	·	·	·
Cc1ccc(S(=O)(=O)Nc2nc3ccc(N)cc3s2)cc1	9	3	84*	-1	-10	47
